According to PubChem BioAssay (NCI):
The panel holds about 83,000 compounds, 20% with a hit somewhere; the sample as a whole holds those more often.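 Note: values are percent growth. 100 is the growth of untreated cells, values between 100 and 0 indicate rising inhibition; between -100 and 0 indicates cell death.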 Active and inactive are the calls of the source.

Each molecule was assayed on RPMI-8226 leukemia (assay: NCI-60 one-dose screen, 48 h (100 = growth as untreated, 0 = no growth, -100 = all killed)). Conditions: 10 µM unless noted.
Protocol: Growth inhibition of the RPMI-8226 human tumor cell line is measured as a screen for anti-cancer activity. Cells are grown in 96 well plates and exposed to the test compound for 48 hours. Compounds are tested at a single concentration, which is 10^-5 M for most compounds. The reported endpoint is percent growth (GI% or GIPRCNT), where numbers from 0 - 100% represent growth inhibition, and numbers from -100% - 0 represent cell death. For example, a value of 40 represents 60% growth inhibition. A value of 0 means no net growth occurred over the course of the experiment. A value of -40 indicates 40% of cells at the beginning of the experiment died by the end of the experiment. A value of -100 means all cells are dead at the end of the experiment.
NCI-60 Human Tumor Cell Lines Screen was performed using the standard one-dose NCI protocol, which is described in more detail at https://dtp.cancer.gov/discovery_development/nci-60/default.htm.
Compounds with GIPRCNT values below 10 were considered active. Activity score was based on GIPRCNT using the following formula: […]
Score is 0 for GIPRCNT values of 100 or above, 50 for GIPRCNT values of 0, and 100 for GIPRCNT values of -100.

Row | SMILES | growth
1 | C=CCN1C(=O)/C(=C/C(=O)OC)S/C1=N\NC(=O)c1cc2ccc1/C=C\c1ccc(cc1)/C=C\2 | -9.36% (active)
2 | C=C1C(=O)O[C@H]2[C@H]1CC/C(CNC(=O)/C=C/c1cccc(OC)c1)=C\CC[C@@]1(C)O[C@@H]21 | 2.73% (active)
3 | Cc1nc2ccc(Cl)cn2c1-c1nnc(SCc2ccc([N+](=O)[O-])cc2)o1 | 81.9% (inactive)
4 | N#CC1=C(N)Oc2c(ccc3ccccc23)C1c1ccccc1Cl (stereo not given) | 30.1% (inactive)
5 | Cc1c(C)c([N+](=O)[O-])c(C)c([N+](=O)[O-])c1C | 102% (inactive)
6 | COc1cc(C2=C(c3cn(C)c4ccccc34)COC2=O)cc(OC)c1OC | 15.2% (inactive)
7 | C=C(C)[C@@H]1CC[C@]2(C(=O)N[C@@H](Cc3ccccc3)C(=O)OC)CC[C@]3(C)[C@H](CC[C@@H]4[C@@]5(C)CCC(=O)C(C)(C)[C@@H]5CC[C@]43C)[C@@H]12 | 85.2% (inactive)
8 | O=C1Nc2cc(-c3ccc(NC(=O)C4CC4)cc3)ccc2/C1=C/c1ccc[nH]1 | 93.6% (inactive)
9 | CCCCCN1C=C/C(=C\C(=O)N(C)c2ccc(Oc3ccccc3)cc2)c2ccccc21 | 68.6% (inactive)
10 | Cc1cc(C(=O)/C=C/c2ccc[nH]2)ccc1-n1ccc(C(F)(F)F)n1 | -40.1% (active)
11 | CCCCOc1ccc(/C(C)=N/Nc2cc(C)nc3ccc(Br)cc23)cc1 | 57.9% (inactive)
12 | O=C1C=CC(=O)N1c1cccc(Cl)c1 | 95.6% (inactive)
13 | CCNc1nc2cc(Nc3ccnc4cc(Cl)ccc34)ccc2o1 | 80.9% (inactive)
14 | COc1ccc(C(=O)C2C(C#N)C(C#N)C3C=Cc4ccccc4N32)cc1 (stereo not given) | 29.9% (inactive)
15 | N#Cc1cc(-c2nc3ccccc3s2)c(=O)n(NS(=O)(=O)c2ccccc2)c1N | 103% (inactive)
16 | COc1cc2oc(-c3cccc(C(=O)Nc4ccc(Br)cc4)c3)cc(=O)c2c(OC)c1OC | 8.6% (active)
17 | Cn1ccc2c1CC1CN(Cc3ccco3)C(=O)C1C2C(=O)O (stereo not given) | 109% (inactive)
18 | COc1cc2nc(-c3ccc(Cl)cc3)cc(OCCCN3CCCC3)c2cc1OC | 20.2% (inactive)
19 | Oc1cccc(CCc2ccc(Oc3cc(CCc4cccc(O)c4)cc(O)c3O)cc2)c1 | 39.5% (inactive)
20 | O=C(Nc1ccccc1C(=O)N/N=C(\c1ccccc1)c1ccccn1)c1ccc(F)cc1 | 29.1% (inactive)

Row | SMILES | growth
21 | Cc1cc(Cl)nc(N(CCNc2ccnc3cc(Cl)ccc23)Cc2ccccn2)n1 | 26.6% (inactive)
22 | Nc1n[nH]c2cccc(C#Cc3cccc(C(=O)Nc4cccc(C(F)(F)F)c4)c3)c12 | 58.9% (inactive)
23 | COc1cc(-c2cc(-c3ccc(N(C)C)cc3)nc(N3CCOCC3)c2C#N)cc(OC)c1OC | 9.28% (active)
24 | NS(=O)(=O)c1ccc(CCN2C(=O)C=CC2=O)cc1 | 102% (inactive)
25 | C=C1C(=O)O[C@H]2[C@H]1CC/C(COC(=O)NCC(C)c1ccc(CC(C)C)cc1)=C\CC[C@@]1(C)O[C@@H]21 (stereo not given in full) | -35.7% (active)
26 | CCN(c1ccccc1)S(=O)(=O)c1cc([N+](=O)[O-])ccc1Cl | 43.8% (inactive)
27 | COc1cc2cc(Oc3cccc(NC(=O)Nc4cc(C(F)(F)F)cc(C(F)(F)F)c4)c3)c(C)nc2cc1OC | 1.15% (active)
28 | O=C(NNc1nc2c(F)cccc2n2cccc12)c1cnccn1 | 10.6% (inactive)
29 | CCOC(=O)c1cc(C(=O)c2cc(OC)cc(OC)c2)n2ccc3ccccc3c12 | 108% (inactive)
30 | CCCCCN1C=C/C(=C\C(=O)N(C)c2ccc(OC(F)(F)F)cc2)c2ccccc21 | 94.7% (inactive)
31 | CCCCCCCC(=O)OCC/C=C/C1OC1C1OC(=O)/C=C\C=C\C(=O)N(C(C)=O)C(=O)/C=C(/C)CCC2OC2C1OC(=O)NC(C)=O (stereo not given) | 45.2% (inactive)
32 | CN1CCN(c2ccc(NC3=C(Cl)C(=O)c4ncccc4C3=O)cc2C(F)(F)F)CC1 | -4.52% (active)
33 | Clc1ccc(-c2ccc(CNCC3CCNCC3)o2)c(-c2ccccc2)c1 | -54.4% (active)
34 | COc1cc2c(=O)n(CCN)c3c4cc5c(cc4ccc3c2cc1OC)OCO5 | -41.7% (active)
35 | Cn1c(N2NC(=O)C(N=Nc3ccc(S(N)(=O)=O)cc3)C2=O)nc(-c2ccco2)c(C#N)c1=O (stereo not given) | 3.99% (active)
36 | O=c1[nH]nc(-c2ccccc2)c2sc3ncc(-c4ccc(Br)cc4)n3c12 | 12.4% (inactive)
37 | COc1cc(/C=C\c2cc(/C=C\c3ccc(O)c(OC)c3)n(C(=O)COc3ccccc3)n2)ccc1O | -3.54% (active)
38 | COC(=O)/C=C1\S/C(=N\NC(=O)c2cc3ccc2/C=C\c2ccc(cc2)/C=C\3)N(c2ccccc2)C1=O | -20.9% (active)
39 | CN(C)CC(O)c1ccc(/C=C/c2ccc(Cl)cc2)cc1 (stereo not given) | -8.89% (active)
40 | O=c1c2c(c(=O)n1O)c1c3ccc[nH]c3nc1c1nc3[nH]cccc3c12 | 93.9% (inactive)
